# From PubChem BioAssay (NCI)
# This is part of a sample that, as a whole, favours compounds with a hit. Of some 79,000 tested, about 15% had one in any assay. Values without a mark were called inactive. Active and inactive are the calls of the source. No stated cut-off is given here; in the data, active means growth inhibition above about 70%; inactive means the rest.
# Assays:
# [1] = NCI Yeast Anticancer Drug Screen. Data for the rad52 strain (AID 147);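 further: 0% = growth of vehicle-treated control cultures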; details: S. cerevisiae rad52 mutant growth inhibition, hits give high values
# Summary of the method: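 The repair-mutant yeast strain was incubated with compounds, then growth was read and inhibition derived relative to vehicle.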
# [2] = NCI Yeast Anticancer Drug Screen. Data for the wt1 strain (AID 149);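 further: 0% = growth of vehicle-treated wt1 cultures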; details: S. cerevisiae wt1 strain (SPY 50644) growth inhibition, hits give high values
# Summary of the method: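 Measured: growth of wt1 yeast under compound versus vehicle treatment, reported as inhibition.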
# [3] = NCI Yeast Anticancer Drug Screen. Data for the rad50EPP+ strain (AID 151);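 further: 0% = growth of vehicle-treated control cultures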; details: S. cerevisiae rad50 mutant strain, hits give high values
# Summary of the method: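 Vehicle-normalised growth inhibition; rad50EPP+ yeast strain, altered in DNA damage repair, compound-treated.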
# [4] = NCI Yeast Anticancer Drug Screen. Data for the mgt1 strain (AID 153); details: S. cerevisiae mgt1 mutant growth inhibition, hits give high values
# Summary of the method: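 Vehicle-normalized growth inhibition is determined in mgt1 yeast, a strain selected for a defined alteration in DNA repair or cell cycle control.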
# [5] = NCI Yeast Anticancer Drug Screen. Data for the rad50 strain (AID 155);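 further: 0% = growth of vehicle-only cultures of the same strain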; details: S. cerevisiae rad50 strain growth inhibition, hits give high values
# Summary of the method: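 Growth of the mutant yeast was measured after compound exposure and referenced to vehicle-treated cultures.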
# [6] = NCI Yeast Anticancer Drug Screen. Data for the mec2-1 strain (AID 157); details: S. cerevisiae mec2-1 strain, hits give high values
# Summary of the method: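 Mutant yeast (mec2-1) grown with compound; growth inhibition relative to vehicle control reported.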
# [7] = NCI Yeast Anticancer Drug Screen. Data for the rad14 strain (AID 159);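 further: 0% = growth of vehicle-treated control cultures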; details: S. cerevisiae rad14 strain growth inhibition, hits give high values
# Summary of the method: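 Here, inhibition of yeast growth was measured after compound exposure, using a strain with a genetic defect in DNA damage repair and vehicle-treated cultures as the reference.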
# [8] = NCI Yeast Anticancer Drug Screen. Data for the sgs1 mgt1 strain (AID 161);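 further: 0% = growth of cultures given vehicle only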; details: S. cerevisiae sgs1 mgt1 strain, hits give high values
# Summary of the method: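 Percent growth inhibition was derived by comparing compound-exposed mutant yeast with vehicle-exposed cultures. The strain carries alterations in DNA damage repair.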
# [9] = NCI Yeast Anticancer Drug Screen. Data for the CLN2oe strain (AID 163);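 further: 0% = growth of vehicle-only control cultures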; details: S. cerevisiae CLN2oe strain, hits give high values
# Summary of the method: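 Compounds are applied to yeast harbouring a defined cell-cycle control change; reduced growth compared with vehicle-treated controls gives the value.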
# [10] = NCI Yeast Anticancer Drug Screen. Data for the bub3 strain (AID 167); details: S. cerevisiae bub3 mutant strain, hits give high values
# Summary of the method: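 Whole-cell yeast assay. The mutant strain was incubated with compounds, and growth inhibition was determined by comparison with vehicle-treated cells.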
# [11] = NCI Yeast Anticancer Drug Screen. Data for the wt2 strain (AID 169);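 further: 0% = growth of vehicle-treated yeast cultures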; details: S. cerevisiae wt2 strain growth inhibition, hits give high values
# Summary of the method: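 Against vehicle-treated controls, the growth of yeast exposed to each compound was compared, and the inhibition was recorded.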
# [12] = NCI Yeast Anticancer Drug Screen. Data for the sgs1 strain (AID 173);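 further: 0% = growth of vehicle-only control cultures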; details: S. cerevisiae sgs1 mutant, hits give high values
# Summary of the method: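 Each compound was added to cultures of the altered yeast strain. Growth was recorded, and inhibition was derived by comparison with vehicle controls.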
# [13] = NCI Yeast Anticancer Drug Screen. Data for the mlh1 rad18 strain (AID 175); details: S. cerevisiae mlh1 rad18 strain growth inhibition, hits give high values
# Summary of the method: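 Genetically defined yeast (DNA repair-deficient) exposed to compounds; growth inhibition determined relative to vehicle.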
# [14] = NCI Yeast Anticancer Drug Screen. Data for the rad18 strain (AID 177); details: S. cerevisiae rad18 mutant growth inhibition, hits give high values
# Summary of the method: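 Vehicle-treated cultures served as the baseline for scoring compound-induced growth inhibition in DNA-repair-mutant yeast.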
# [15] = at 5.0 µM (retest, dose inferred, filed as 0.5)
# [16] = at 50.0 µM (retest, dose inferred, filed as 5.0)
compound,measurement,setting,value
Nc1ccc(S(=O)(=O)Nc2ccc(Nc3c4ccccc4nc4ccccc34)cc2)cc1,growth inhibition,[1]; at 1.2 µM,21%
same,growth inhibition,[1]; at 3.7 µM,69%
same,growth inhibition,[1]; at 11.0 µM,88% (active)
same,growth inhibition,[1]; at 33.0 µM,93% (active)
same,growth inhibition,[1]; at 100.0 µM,95% (active)
same,growth inhibition,[2]; at 1.2 µM,2%
same,growth inhibition,[2]; at 3.7 µM,19%
same,growth inhibition,[2]; at 11.0 µM,18%
same,growth inhibition,[2]; at 33.0 µM,18%
same,growth inhibition,[2]; at 100.0 µM,43%
same,growth inhibition,[3]; at 1.2 µM,8%
same,growth inhibition,[3]; at 3.7 µM,56%
same,growth inhibition,[3]; at 11.0 µM,77% (active)
same,growth inhibition,[3]; at 33.0 µM,76% (active)
same,growth inhibition,[3]; at 100.0 µM,79% (active)
same,growth inhibition,[4]; at 1.2 µM,4%
same,growth inhibition,[4]; at 3.7 µM,4%
same,growth inhibition,[4]; at 11.0 µM,3%
same,growth inhibition,[4]; at 33.0 µM,13%
same,growth inhibition,[4]; at 100.0 µM,50%
same,growth inhibition,[5]; at 1.2 µM,22%
same,growth inhibition,[5]; at 3.7 µM,66%
same,growth inhibition,[5]; [15],59%
same,growth inhibition,[5]; at 11.0 µM,86% (active)
same,growth inhibition,[5]; at 33.0 µM,93% (active)
same,growth inhibition,[5]; [16],87% (active)
same,growth inhibition,[5]; at 50.0 µM,79.1% (active)
same,growth inhibition,[5]; at 100.0 µM,94% (active)
same,growth inhibition,[6]; at 1.2 µM,0%
same,growth inhibition,[6]; at 3.7 µM,11%
same,growth inhibition,[6]; [15],-24%
same,growth inhibition,[6]; at 11.0 µM,6%
same,growth inhibition,[6]; at 33.0 µM,19%
same,growth inhibition,[6]; [16],31%
same,growth inhibition,[6]; at 50.0 µM,57.4%
same,growth inhibition,[6]; at 100.0 µM,77% (active)
same,growth inhibition,[7]; at 1.2 µM,7%
same,growth inhibition,[7]; at 3.7 µM,18%
same,growth inhibition,[7]; at 11.0 µM,14%
same,growth inhibition,[7]; at 33.0 µM,25%
same,growth inhibition,[7]; at 100.0 µM,58%
same,growth inhibition,[8]; [15],-7%
same,growth inhibition,[8]; [16],19%
same,growth inhibition,[8]; at 50.0 µM,21%
same,growth inhibition,[9]; at 1.2 µM,-29%
same,growth inhibition,[9]; at 3.7 µM,-5%
same,growth inhibition,[9]; at 11.0 µM,-15%
same,growth inhibition,[9]; at 33.0 µM,4%
same,growth inhibition,[9]; at 100.0 µM,33%
same,growth inhibition,[10]; at 1.2 µM,8%
same,growth inhibition,[10]; at 3.7 µM,31%
same,growth inhibition,[10]; [15],-18%
same,growth inhibition,[10]; at 11.0 µM,15%
same,growth inhibition,[10]; at 33.0 µM,4%
same,growth inhibition,[10]; [16],-4%
same,growth inhibition,[10]; at 50.0 µM,-22.1%
same,growth inhibition,[10]; at 100.0 µM,39%
same,growth inhibition,[11]; at 1.2 µM,-42%
same,growth inhibition,[11]; at 3.7 µM,-39%
same,growth inhibition,[11]; at 11.0 µM,-38%
same,growth inhibition,[11]; at 33.0 µM,-30%
same,growth inhibition,[11]; at 100.0 µM,60%
same,growth inhibition,[12]; at 1.2 µM,8%
same,growth inhibition,[12]; at 3.7 µM,17%
same,growth inhibition,[12]; at 11.0 µM,24%
same,growth inhibition,[12]; at 33.0 µM,43%
same,growth inhibition,[12]; at 100.0 µM,79% (active)
same,growth inhibition,[13]; [15],0%
same,growth inhibition,[13]; [16],19%
same,growth inhibition,[14]; at 1.2 µM,17%
same,growth inhibition,[14]; at 3.7 µM,11%
same,growth inhibition,[14]; at 11.0 µM,6%
same,growth inhibition,[14]; at 33.0 µM,6%
same,growth inhibition,[14]; at 100.0 µM,58%
